High-throughput results: PubChem BioAssay, National Center for Advancing Translational Sciences (NCATS)
Hits are enriched below; roughly 18% of the tested compounds scored in any of these assays.
TDP1 cell noCPT – qHTS for Inhibitors of human tyrosyl-DNA phosphodiesterase 1 (TDP1): qHTS in cells in absence of CPT; DT40 Tdp1-/- hTDP1 cells, no CPT, ATP luminescence, 48 h; Potency, µM (titrated, usually from 46.2 µM), inactives show at the top dose activity change, negative = growth inhibition, most hits filed as inhibitors; 15% of 420,000 active; AID 686978, 2013; note: nearly all actives have a fitted effect of over 55% in size
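Luminescent ATP content (CellTiter-Glo) served as the growth readout. Knockout chicken DT40 cells expressing human TDP1 were exposed to compounds without camptothecin for a minimum 48 hr at 37 °C.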
KAT2A inh – blocks human GCN5L2 histone acetyltransferase. Q92830. AID 504327. GCN5L2 HAT assay, ThioGlo1 CoA-SH fluorescence. 0.21% of 390,000 active. Potency, µM (top dose mostly 58.9 µM), for the others: at the top dose activity change, negative = inhibition, hits mostly inhibitors
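Enzyme at 20nM final was mixed with library compounds for 15 min at room temperature. Peptide H3(1-25) at 75uM, acetyl-CoA at 70uM and ThioGlo1 at 50uM were then added. Plates were read immediately and after 20 min (Ex340nm/Em540nm).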
DT40 TDP1 CPT – DT40-hTDP1 cell growth loss with CPT; chicken DT40 Tdp1-/-;hTDP1 cells + 20 nM CPT, ATP luminescence, 48 h; Potency, µM (titrated, usually from 46.2 µM), inactives show at the highest dose activity change, negative = growth inhibition, usual class: inhibitors; 12% of 420,000 active; note: nearly all actives have a fitted effect of over 55% in size
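Cell growth measured by CellTiter-Glo luminescence after a minimum 48 h, 37 C compound exposure with 20 nM CPT in Tdp1-knockout DT40 cells stably expressing hTDP1, seeded 400/well; qHTS titration format.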
PLK1 PBD inh – inhibitors of human PLK1 polo-box domain binding; Plk1 PBD binding of FITC phosphopeptide, fluorescence polarization; Potency, µM, without a hit: max response, negative = inhibition, actives largely listed as inhibitors; 2.8% of 360,000 active; AID 720504; note: series mostly up to about 57 µM; nearly all actives have a fitted effect of over 65% in size
Target sequence (P53350 whole entry, looked up, the tested form may be a part): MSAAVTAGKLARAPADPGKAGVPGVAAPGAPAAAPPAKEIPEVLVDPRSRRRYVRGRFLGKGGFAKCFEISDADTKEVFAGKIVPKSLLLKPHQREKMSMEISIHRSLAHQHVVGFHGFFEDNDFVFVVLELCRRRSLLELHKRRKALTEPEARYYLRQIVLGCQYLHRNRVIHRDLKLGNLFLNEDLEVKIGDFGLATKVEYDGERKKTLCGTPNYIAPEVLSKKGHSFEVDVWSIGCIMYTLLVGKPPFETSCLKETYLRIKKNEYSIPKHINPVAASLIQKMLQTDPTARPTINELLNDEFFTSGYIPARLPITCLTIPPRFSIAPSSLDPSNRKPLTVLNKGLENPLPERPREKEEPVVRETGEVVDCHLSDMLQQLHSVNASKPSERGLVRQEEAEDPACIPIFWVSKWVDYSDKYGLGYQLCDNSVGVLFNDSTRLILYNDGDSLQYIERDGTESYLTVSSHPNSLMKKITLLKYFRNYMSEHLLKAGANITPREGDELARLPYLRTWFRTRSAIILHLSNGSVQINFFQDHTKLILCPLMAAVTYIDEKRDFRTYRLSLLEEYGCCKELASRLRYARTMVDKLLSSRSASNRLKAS
TDP1 inh – inhibitors of human tyrosyl-DNA phosphodiesterase TDP1; Potency, µM (doses to about 130 µM), for the others: at the top dose activity change, negative = inhibition, most hits filed as inhibitors; AID 485290; Q9NUW8; 0.28% of 350,000 active; recombinant TDP1, AlphaScreen DNA substrate cleavage; note: nearly all actives have a fitted effect of over 40% in size
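Recombinant E. coli-expressed Tdp1 (1 nM) preincubated with compound 15 min at RT, then 5'-biotin/3'-phosphotyrosine-FITC DNA substrate (15 nM) added for 5 min. AlphaScreen beads (10 ug/ml) added, 10 min RT; tyrosine-FITC cleavage read as signal loss.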
VDR inhibitor – vitamin D3 receptor (human) inhibition; VDR-SRC2-3 peptide fluorescence polarization, 2 h; Potency, µM, for inactives: max response, negative = inhibition, most hits filed as inhibitors; AID 504847; 0.93% of 400,000 active
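The screen uses fluorescence polarization to detect compounds that interfere with recruitment of the SRC2-3 coactivator peptide to VDR; plates are read after 2 h at room temperature.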
The depositor's hits bear a star; ? = inconclusive; . = not tested or not shown; [ ] = dose if it differs, or a comment. Calls come from the whole dose curve; as a rule, active = well fitted curve in the direction sought with a large enough effect; inconclusive = small, poorly fitted or top-dose-only effect, or another doubt; inactive = no such curve, though single readings can be large; an effect the other way counts as inactive or inconclusive. % is set by controls: 0 for no effect and ±100 for the full control effect; potency is the fitted concentration of half-maximal effect.

SMILES | TDP1 cell noCPT | KAT2A inh | DT40 TDP1 CPT | PLK1 PBD inh | TDP1 inh | VDR inhibitor
COc1ccc(C2=CC(=O)C[C@H](c3ccc(F)cc3)C2)c(F)c1F | ? | -6.6% | ? | 2.3% | -3.1% | 7.1%
Cc1ccc(OCC(=O)Sc2ccc(C)cc2)cc1 | ? | -5.7% | -28.7% | 5.97µM* | 1.5% | 44.7µM*
COc1ccc(C(NC(=O)C2CCN(CCOc3ccccc3)CC2)c2ccccn2)cc1 (centres undefined) | -7.3% | . | 13.7% | -0.9% | . | .
CN(CC(=O)NC(=O)NC1CCCCC1)CC(=O)Nc1ccc(OC(F)(F)F)cc1 | ? | -13.6% | ? | 2.7% | -1.8% | 11.3%
COc1ccccc1NC(=O)Cc1csc(NC(=S)Nc2ccccc2)n1 | 6.51µM* | -20.6% | 4.61µM* | -15.0% | 9.2% | -20.9%
O=Nc1c2cc(-c3ccccc3)[nH]nc-2c2ccccc12 | 20.6µM* | -3.4% | 20.6µM* | -1.3% | . | 7.1%
Cn1c(=O)c2c(-c3ccccc3)n3c(c2n(C)c1=O)C(c1cccc([N+](=O)[O-])c1)Nc1ccccc1-3 (centres undefined) | ? | -10.2% | 13µM* | . | 8.6% | 8.6%
O=C(COc1ncnc2sccc12)NC1CCCCC1 | -1.8% | -4.0% | 1.5% | 4.5% | -9.6%[0.505 µM] | -14.7%
OC(c1ccc(F)cc1)c1nc(-c2cccc(C(F)(F)F)c2)cs1 (centres undefined) | ? | . | ? | -5.0% | . | .
CCCCOCCCNC(=O)C[C@@H]1C[C@@]2(C(=O)OC)CCCCC=C2N(Cc2cccc3ccccc23)C1=O | 20.6µM* | . | ? | -9.4% | . | .
CC1=NN(c2ccccc2)C(=O)C1N=Nc1ccc(N)cc1 (centres undefined) | 10.3µM* | -17.4% | 14.6µM* | 23.8µM* | 12.6% | -19.1%
CCN(CC)C(C)C#CCC(c1ccccc1)c1ccccc1 (centres undefined) | . | -8.6% | . | . | 1.9% | .
C[C@@H](C(=O)NCCc1c[nH]c2ccccc12)[C@@H]1C[C@@]1(C)[C@@H](NC(=O)OCc1ccccc1)c1ccccc1 | 18.4µM* | -8.8% | 13µM* | -14.8% | 3.9% | 4.4%
CC1CCc2c(sc(NC(=O)Cn3nnc(-c4ccc(C(F)(F)F)cc4)n3)c2C#N)C1 (centres undefined) | 0.6% | 0.1% | -7.0% | . | -0.6% | -8.0%
COc1ccccc1C(=O)N/C(=C\c1cn(C)c2ccccc12)C(=O)NCCCN1CCOCC1 | ? | -14.1% | -6.4% | -2.4% | 1.2% | 8.7%
Cc1cccc(NC(=O)CNC(=O)[C@H]2O[C@@H](n3ccc(=O)[nH]c3=O)[C@H](O)[C@@H]2O)c1C | -19.1% | . | -4.1% | -6.4% | . | .
COc1cccc(CNC(=O)C2CCCN(c3nnc(-n4c(C)ccc4C)s3)C2)c1OC (centres undefined) | ? | -5.3% | ? | . | 10.1% | 0.2%
O=C(Nc1ccc(S(=O)(=O)Nc2ccc(F)cc2)cc1)c1ccc(CN2CCOCC2)cc1 | 18.4µM* | -1.1% | ? | -4.9% | -4.8% | 24.4%
CCN1C[C@@H]2[C@@H]3C(=O)N(C)C(=O)[C@@H]3[C@](CC)(C1=O)N2C(=O)c1ccc(C(C)(C)C)cc1 | -13.3% | 3.2% | -1.3% | -3.6% | -1.8% | 15.3%
O=C(c1cc(COc2ccc(F)cc2Cl)on1)N1CCCCC1c1cccnc1 (centres undefined) | 13µM* | -4.6% | 16.4µM* | -8.1% | 3.3% | 2.3%
CCOCC(O)COc1ccc(NC(=O)CC[S+](C)C)cc1 (centres undefined) | -1.7% | -1.2% | -2.2% | . | . | -4.9%
